A number with no mark means an inactive call. Records with an inconclusive call do not appear. Entries that show only a call come without a potency. Calls of active or inactive are those of the source. Unless noted, the call rests on the fitted dose curve; in most records, active means well fitted curve in the direction sought with a large enough effect; inconclusive means small, poorly fitted or top-dose-only effect, or another doubt; inactive means no such curve, though single readings can be large; an effect the other way counts as inactive or inconclusive.
What was measured:
[1] = qHTS Assay for Identification of Small Molecule Antagonists for NFkB Signaling Pathway (AID 895; active means well fitted inhibition curve with a large enough effect in the signal ratio, with a control signal flat, not every such curve was filed as active; the % refers to the signal ratio)
Summary of the method: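 Beta-lactamase reporter read-out (460 and 530 nm emission ratio, 405 nm excitation, 2 hrs substrate loading RT) after 5 hr stimulation with 10 pM TNF alpha in compound-treated NFkB-bla ME-180 cells in low-serum medium.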

[2] = Cell Viability - HepG2 (AID 433; calls by dose curve;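 further: potency means the concentration at half of the fitted maximal effect; potency for ATP loss meaning cytotoxicity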); conditions: qHTS
Summary of the method: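 HepG2 hepatocellular carcinoma cells (1500/well) were treated with compounds for 40 h at 37 °C in complete medium; intracellular ATP was read by CellTiter-Glo luminescence. Data were normalized to DMSO and 100 uM tamoxifen, and AC50 came from Hill fits.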

[3] = Cell Viability - HUV-EC-C (AID 542); further: potency means the concentration at half of the fitted maximal effect; nearly all actives have a fitted effect of over 35% in size
Summary of the method: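 HUV-EC-C normal human vascular endothelial cells, 1000 cells/well, pre-incubated 5 hr at 37 °C, then exposed to compounds for 40 hr at 37 °C in complete medium. Viability measured as intracellular ATP by CellTiter-Glo luminescence; AC50 from Hill fits.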

[4] = Cell Viability - Mesenchymal (AID 546);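 further: cells exposed to compound for 40 hours before reading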
Summary of the method: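 AC50 values reflect the drop in intracellular ATP in a human kidney mesenchymal line derived from normal glomeruli. Treatment lasts 40 hr at 37 °C in complete medium, and the signal comes from CellTiter-Glo luminescence.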

[5] = Cell Viability - LYMP2-004 (AID 966); further: nearly all actives have a fitted effect of over 65% in size
Summary of the method: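 Human lymphoblastoid cells (2500/well) in complete medium were treated with compounds for 24 hr at 37 C, then intracellular ATP was measured by CellTiter-Glo luminescence. AC50 values came from Hill-equation fits of concentration-response data.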

[6] = Cell Viability - LYMP2-005 (AID 967)
Summary of the method: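 CellTiter-Glo luminescence (cellular ATP) read-out; LYMP2-005 lymphoblastoid cells, 2500/well, 5 h pre-incubation, then 24 h compound exposure at 37 C in complete medium. Tetraoctylammonium bromide positive control; AC50 by standard Hill fit.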

[7] = target: Tumor necrosis factor (Homo sapiens) (UniProt P01375); assay: qHTS assay to identify small molecules that stimulate Tumor Necrosis Factor-alpha (TNF-alpha) secretion (AID 651757; active means well fitted curve in the direction sought with a large enough effect in the signal ratio; the % refers to the signal ratio)
Sequence of Tumor necrosis factor (Homo sapiens) (P01375 whole entry, looked up): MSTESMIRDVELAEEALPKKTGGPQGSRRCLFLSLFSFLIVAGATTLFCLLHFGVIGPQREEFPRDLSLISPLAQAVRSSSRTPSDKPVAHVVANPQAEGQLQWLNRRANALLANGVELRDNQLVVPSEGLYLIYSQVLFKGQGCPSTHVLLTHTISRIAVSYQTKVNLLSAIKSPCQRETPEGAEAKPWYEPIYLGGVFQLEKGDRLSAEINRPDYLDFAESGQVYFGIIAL
Summary of the method: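 THP-1 cells were exposed to compounds for 17 hrs at 37 C, after which secreted TNF-alpha was measured by homogeneous HTRF (TR-FRET) using cryptate- and XL665-labeled anti-TNF-alpha antibodies, read after 3 hr at room temperature.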

[8] = qHTS assay to identify small molecules that stimulate interleukin-8 (IL-8) secretion (AID 651758; active means well fitted activation curve with a large enough effect in the signal ratio; the % refers to the signal ratio)
Summary of the method: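 Secreted IL-8 measured by TR-FRET sandwich (cryptate and XL665 antibodies) from THP-1 cells exposed to compound overnight (16 hrs, 37 C).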

[9] = Cell Viability - BJ (AID 421; calls by dose curve;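 further: potency means the concentration at half of the fitted maximal effect; cells exposed to compound for 40 hours at 37 °C before readout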); conditions: BJ fibroblast viability, qHTS
Summary of the method: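 Quantitative HTS: ATP depletion in BJ cells after 40 hr compound exposure in complete culture medium, detected with CellTiter-Glo; AC50 from standard Hill fits.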

[10] = Cell Viability - SK-N-SH (AID 435; calls by dose curve;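 further: potency means the concentration at half of the fitted maximal effect; compound exposure lasted 40 h at 37 °C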); conditions: SK-N-SH neuroblastoma cell viability qHTS
Summary of the method: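 SK-N-SH human neuroblastoma cells (1500/well) were exposed to compounds in complete medium for 40 h at 37 °C, and intracellular ATP was then measured by CellTiter-Glo luminescence. AC50 was taken from Hill fits, normalized to DMSO and 100 uM tamoxifen.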

[11] = Cell Viability - N2a (AID 540); conditions: N2a mouse neuroblastoma cell viability; at 92.2 µM (top of the series); further: nearly all actives have a fitted effect of over 45% in size
Summary of the method: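 Mouse neuroblastoma N2a cells (1500/well) were preincubated 5 hr at 37 °C, then exposed to compounds for 40 hr at 37 °C in complete medium. Viability was read as intracellular ATP by CellTiter-Glo luminescence; AC50 from Hill fits.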

[12] = Cell Viability - H-4-II-E (AID 543); further: potency means the concentration at half of the fitted maximal effect; nearly all actives have a fitted effect of over 35% in size
Summary of the method: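 Rat hepatoma H-4-II-E cells (1500/well) were plated, incubated 5 hr at 37 °C, then exposed to compounds for 40 hr at 37 °C. Cellular ATP was read by CellTiter-Glo luminescence; AC50 came from Hill-equation fits of concentration-response data.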

[13] = Cellular Toxicity (caspase-3) HepG2 (AID 654);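 further: cells exposed to compound for 16 hours before reading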
Summary of the method: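 HepG2 cells (1500/well) in complete medium were treated with compounds for 16 hr at 37 °C. Caspase-3/7 activity was then read as luminescence from peptide-aminoluciferin cleavage. AC50 came from Hill fits, normalized to DMSO and 100 uM tamoxifen.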

[14] = Cellular Toxicity (caspase-3) Jurkat (AID 655); conditions: Jurkat caspase-3 activation, luminescence, DMSO = 0%, tamoxifen = 100%; at 92.2 µM (top of the series);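 further: cells exposed to compound for 16 h at 37 °C before reading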
Summary of the method: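 Jurkat cells (5000/well) in complete medium were treated with compounds for 16 hr at 37 °C, then Caspase-Glo 3/7 luminescence was read after 20 min at room temperature. Data normalized to DMSO (basal) and 100 uM tamoxifen (100%); AC50 from Hill fit.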

[15] = Cellular Toxicity (caspase-3) SHSY5Y (AID 657)
Summary of the method: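 SH-SY5Y human neuroblastoma cells (1500/well) were treated with compounds for 16 h at 37 °C, then Caspase-Glo 3/7 luminescence was read after 1 h at room temperature. Data normalized to DMSO and 10 uM staurosporine; AC50 from Hill fits.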

[16] = Cellular Toxicity (caspase-3) MRC-5 (AID 659)
Summary of the method: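 Concentration-dependent caspase 3/7 activation is measured in human normal lung fibroblasts (MRC-5) following 16-hour treatment. AC50 values come from standard Hill-equation modeling of luminescence normalized to DMSO and 10 uM staurosporine.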

[17] = Cellular Toxicity (caspase-3) Mesangial (AID 660);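 further: cells exposed to compound for 16 h before the caspase read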
Summary of the method: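 Human renal glomerular mesangial cells (1000/well) were treated with compounds for 16 h at 37 °C in complete medium, then caspase 3/7 activity was read by Caspase-Glo luminescence. Data were normalized to DMSO and 100 uM tamoxifen; AC50 from Hill fits.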

[18] = Cellular Toxicity (caspase-3) Hek293 (AID 664);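 further: cells exposed to compound for 16 h at 37 °C before readout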
Summary of the method: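 HEK293 cells were exposed to compounds in complete medium for 16 hr at 37 °C, then caspase-3/7 activity was read by Caspase-Glo 3/7 luminescence after 20 min at room temperature. Data normalized to DMSO and 100 uM tamoxifen; AC50 from Hill fits.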

[19] = MultiTox-Fluor Cytotoxicity Assay - LYMP1-001 - Live Cells (AID 947); further: potency means the concentration at half of the fitted maximal effect
[20] = target: Voltage-gated inwardly rectifying potassium channel KCNH2 (Homo sapiens) (UniProt Q12809); assay: qHTS Assay for Small Molecule Inhibitors of the Human hERG Channel Activity (AID 588834);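 further: potency means the concentration at half of the fitted maximal effect; lower thallium flux fluorescence means stronger hERG block; nearly all actives have a fitted effect of over 50% in size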
Sequence of Voltage-gated inwardly rectifying potassium channel KCNH2 (Homo sapiens) (Q12809 whole entry, looked up): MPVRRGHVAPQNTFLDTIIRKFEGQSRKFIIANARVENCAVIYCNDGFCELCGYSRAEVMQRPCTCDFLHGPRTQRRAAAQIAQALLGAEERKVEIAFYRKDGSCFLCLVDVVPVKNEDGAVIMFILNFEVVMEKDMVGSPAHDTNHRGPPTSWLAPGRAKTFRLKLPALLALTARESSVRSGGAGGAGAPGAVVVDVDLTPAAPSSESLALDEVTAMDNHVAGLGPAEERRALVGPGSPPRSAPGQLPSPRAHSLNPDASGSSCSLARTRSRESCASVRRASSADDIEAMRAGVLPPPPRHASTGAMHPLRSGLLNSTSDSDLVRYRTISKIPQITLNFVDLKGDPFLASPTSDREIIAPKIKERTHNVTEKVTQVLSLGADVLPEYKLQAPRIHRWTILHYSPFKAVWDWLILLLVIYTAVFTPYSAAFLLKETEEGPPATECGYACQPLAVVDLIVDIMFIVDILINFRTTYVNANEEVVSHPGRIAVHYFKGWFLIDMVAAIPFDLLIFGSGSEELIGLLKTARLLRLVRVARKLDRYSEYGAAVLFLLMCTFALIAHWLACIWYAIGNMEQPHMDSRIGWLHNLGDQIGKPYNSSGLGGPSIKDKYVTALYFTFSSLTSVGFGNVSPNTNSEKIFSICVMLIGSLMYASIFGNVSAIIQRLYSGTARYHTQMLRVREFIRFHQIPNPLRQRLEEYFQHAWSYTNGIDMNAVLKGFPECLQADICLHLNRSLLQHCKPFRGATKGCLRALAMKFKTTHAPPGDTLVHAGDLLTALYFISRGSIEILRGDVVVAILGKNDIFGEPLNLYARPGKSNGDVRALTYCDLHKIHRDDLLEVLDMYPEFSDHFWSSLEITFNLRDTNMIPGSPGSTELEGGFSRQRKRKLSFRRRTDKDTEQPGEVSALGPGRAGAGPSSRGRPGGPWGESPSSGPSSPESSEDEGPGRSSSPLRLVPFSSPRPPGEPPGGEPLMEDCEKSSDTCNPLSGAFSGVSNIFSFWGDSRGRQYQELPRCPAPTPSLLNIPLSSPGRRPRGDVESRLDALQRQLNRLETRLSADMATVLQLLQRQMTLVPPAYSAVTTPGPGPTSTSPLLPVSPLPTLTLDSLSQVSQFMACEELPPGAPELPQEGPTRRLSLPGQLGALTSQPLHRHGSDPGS
Summary of the method: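 U2OS cells transduced with hERG via BacMam (MOI ~100), plated 2000/well, loaded with FluxOR thallium dye, compound ~10 min, then stimulation buffer; fluorescence decrease read kinetically; AC50 from Hill fits.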

In the case of `CC(C)N(CC[C@@](C(N)=O)(c1ccccc1)c1ccccn1)C(C)C`, the Potency [1] is reported as “inactive”.
For `CCCCCCCCCc1ccc(O)cc1`, the Potency [2] was > 92 µM, the Potency [3] was 31.6 µM (active) and the outcome [4] was “inactive”. The Potency [5] was “inactive”, the Potency [6] was “inactive” and the outcome [7] was “inactive”. The Potency [8] was “inactive”.
For `O=C1C(Cl)=C(Cl)C(=O)C(Cl)=C1Cl`, the Potency [9] was 50.5 µM (active), the Potency [10] was 40.5 µM (active) and the activity change, negative = cytotoxicity [11] was -88.2% (active). For the same molecule, the Potency [12] was 50.1 µM (active), the outcome [13] was “inactive” and the caspase-3 activation [14] was -9.68%. For the same molecule, the outcome [15] was “inactive”, the outcome [16] was “inactive” and the outcome [17] was “inactive”. For the same molecule, the outcome [18] was “inactive”, the Potency [19] was 39.8 µM (active) and the Potency [20] was 44.7 µM (active).
